By AC50 is commonly meant the concentration at which the activity in the assay is half-maximal.

Test [1] in a line: ATG_PXRE_CIS: Attagene CIS-FACTORIAL HepG2 Assay for human Pregnane X Receptor Element (PXRE) (AID 2282957). Conditions: HepG2 Attagene CIS-FACTORIAL PXRE reporter, mRNA; actives raise or lower the signal. In short, it runs like this: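 Transfect HepG2 with MRTUs (cis promoter elements); dose chemical, incubate 24 h; isolate RNA, RT with oligo(dT), PCR, 6-FAM label, HpaI cut, CE. Gain/loss fit vs DMSO.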

Test [2] in a line: ATG_PPRE_CIS: Attagene CIS-FACTORIAL HepG2 Assay for human Peroxisome Proliferator-activated Response Element (PPRE) (AID 2282958). As to conditions: HepG2 PPRE cis-element reporter, Attagene transcription factor profiling; actives raise or lower the signal. In short, it runs like this: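 Cells are first transfected transiently with the multiplexed reporter library, then dosed for 24 h. Total RNA is reverse-transcribed, amplified, fluorescently end-labeled and HpaI-cut before capillary electrophoresis; activity is fitted bidirectionally against DMSO controls.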

Test [3] can be described thus: ATG_RORE_CIS: Attagene CIS-FACTORIAL HepG2 Assay for human RAR-related Orphan Receptor Element (RORE) (AID 2282959). Conditions: HepG2 Attagene cis-factorial RORE reporter, mRNA; actives raise or lower the signal. In short, it runs like this:
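Cells were HepG2 carrying transfected cis-regulated reporter constructs, dosed for 24 hours. Total RNA was reverse-transcribed and reporter cDNA amplified, fluorescently labeled and sized by capillary electrophoresis. Activity was fitted bidirectionally relative to DMSO.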

In test [4] the target is Transcription factor Sp1 (Homo sapiens) (UniProt P08047). Description: ATG_Sp1_CIS: Attagene CIS-FACTORIAL HepG2 Assay for human Specificity Protein 1 (Sp1) (AID 2282961). As to conditions: HepG2 Sp1 cis-reporter transcription, actives raise or lower the signal. In short, it runs like this:
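Endogenous Sp1 activity was gauged in human liver HepG2 cells bearing transfected reporter units under a cis-regulating promoter. After 24 h dosing, reporter mRNA was quantified by RT-PCR with capillary electrophoresis, and activity fitted bidirectionally versus DMSO.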

A short description of test [5]: ATG_SREBP_CIS: Attagene CIS-FACTORIAL HepG2 Assay for human Sterol Regulatory Element Binding (SREBP) (AID 2282962). Conditions: HepG2 Attagene cis-factorial SREBP reporter, mRNA; actives raise or lower the signal. In short, it runs like this: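 mRNA induction of transfected cis-promoter reporters in HepG2 cells, 24 h post-dose. Detection: RT-PCR with 6-FAM-labelled products, HpaI digest, capillary electrophoresis. DMSO served as negative control and baseline.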

The target in test [6] is Signal transducer and activator of transcription 3 (Homo sapiens) (UniProt P40763). In words: ATG_STAT3_CIS: Attagene CIS-FACTORIAL HepG2 Assay for human Signal Transducer and Activator of Transcription 3 (STAT3) (AID 2282963). Conditions: HepG2, Attagene cis-factorial STAT3 reporter transcription; actives raise or lower the signal. A digest of the protocol:
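HepG2 cells transiently transfected with cis-element-driven multiple reporter transcription units; after 24 h chemical exposure, reporter mRNA measured by RT-PCR, 6-FAM primer-extension labelling, HpaI digestion and capillary electrophoresis. Bidirectional fitting versus DMSO baseline.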

A short description of test [7]: ATG_TA_CIS: Attagene CIS-FACTORIAL HepG2 Assay for human TA Basal Promoter (AID 2282964). Conditions: HepG2 Attagene CIS-factorial TA basal promoter reporter; actives raise or lower the signal. A digest of the protocol:
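Background-control readout: TA basal promoter reporter mRNA, fitted in both directions relative to DMSO. Measured by RT-PCR and capillary electrophoresis 24 hours after treating HepG2 human liver cells transiently carrying multiplexed cis-regulated reporter constructs.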

Test [8] in a line: ATG_TCF_b_cat_CIS: Attagene CIS-FACTORIAL HepG2 Assay for human T-Cell-Factor with beta-catenin (TCF/b-cat) (AID 2282965). As to conditions: HepG2 TCF/beta-catenin cis-reporter transcription, actives raise or lower the signal. A digest of the protocol:
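Using capillary electrophoresis as the read-out, labelled reporter cDNA fragments from transiently transfected HepG2 were sized and quantified. Exposure lasted 24 hours; activity in either direction was referenced to DMSO.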

Test [9] in a line: ATG_TAL_CIS: Attagene CIS-FACTORIAL HepG2 Assay for human TAL Basal Promoter (AID 2282966).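 Further: background control endpoint measuring basal TAL promoter reporter mRNA not a specific factor.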 Conditions: HepG2 Attagene cis-factorial TAL promoter reporter; actives raise or lower the signal. In short, it runs like this:
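Fluorescence of labelled reporter cDNA fragments, resolved by capillary electrophoresis, gave the readout. Human HepG2 liver cells carried transiently transfected cis-element reporter units and were treated for 24 hours; activity was fitted bidirectionally against DMSO.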

Test [10] can be described thus: ATG_TGFb_CIS: Attagene CIS-FACTORIAL HepG2 Assay for human Transforming Growth Factor (TGF) (AID 2282967). As to conditions: HepG2 Attagene CIS TGFb reporter, mRNA transcription; actives raise or lower the signal. In short, it runs like this: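 Endogenous TGFB1-linked transcription factor activity read as reporter mRNA via RT-PCR and capillary electrophoresis, 24 h after dosing transiently transfected HepG2 cells. Gain or loss of signal fitted relative to DMSO.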

A short description of test [11]: ATG_VDRE_CIS: Attagene CIS-FACTORIAL HepG2 Assay for human Vitamin D Receptor Element (VDRE) (AID 2282968). Conditions: HepG2 VDRE cis-reporter transcription, actives raise or lower the signal. A digest of the protocol: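 HepG2 cells transiently transfected with cis-element reporter units, dosed 24 h; reporter mRNA measured by RT-PCR, 6-FAM labeling, HpaI digestion and capillary electrophoresis. Activity fitted bidirectionally against DMSO baseline.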

For test [12], the target named is X-box-binding protein 1 (Homo sapiens) (UniProt P17861). In words: ATG_Xbp1_CIS: Attagene CIS-FACTORIAL HepG2 Assay for human X-box Binding Protein 1 (XBP1) (AID 2282972). As to conditions: HepG2 XBP1 cis-element reporter, Attagene multiplex; actives raise or lower the signal. In short, it runs like this:
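Fluorescence-labelled cDNA fragments from reporter transcripts, separated by capillary electrophoresis, give the signal. Source: HepG2 cells transfected with promoter-driven reporter units, harvested 24 h post-dose. DMSO served as reference for bidirectional curve fitting.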

Test [13] can be described thus: ATG_GAL4_TRANS: Attagene TRANS-FACTORIAL HepG2 Assay for GAL4 (Internal Marker) (AID 2282976; active means hit-call score of the fitted dose curve at least 0.9, where 1 is the maximum). Conditions: HepG2 Attagene TRANS GAL4 internal marker reporter. In short, it runs like this:
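First, HepG2 cells were transfected with reporter units under GAL4-UAS control. Next, they were treated with chemical for 24 h. Finally, RNA was reverse-transcribed, PCR-amplified, FAM-labelled and resolved by capillary electrophoresis, with induction scored against DMSO.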

A short description of test [14]: ATG_Sox_CIS: Attagene CIS-FACTORIAL HepG2 Assay for human SRY-box transcription factor (SOX) (AID 2282960). Conditions: HepG2 Attagene cis-factorial SOX reporter, mRNA; actives raise or lower the signal. A digest of the protocol: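 Transient MRTU transfection of HepG2; 24 h compound incubation; TriZol RNA, oligo(dT) RT, PCR, 6-FAM primer extension, HpaI cut, CE. Bidirectional fit, DMSO = baseline.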

For test [15], the target named is Nuclear receptor subfamily 1 group I member 3 (Homo sapiens) (UniProt Q14994). In words: ATG_CAR_TRANS: Attagene TRANS-FACTORIAL HepG2 Assay for human Constitutive Androstane Receptor (CAR) (AID 2282969; active means hit-call score of the fitted dose curve at least 0.9, where 1 is the maximum;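 further: activators raise reporter mRNA above DMSO so AC50 marks induction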). As to conditions: HepG2 Attagene TRANS-FACTORIAL CAR reporter. In short, it runs like this:
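HepG2 cells transiently transfected with multiplexed GAL4-UAS reporter units expressing chimeric NR-Gal4 proteins; compound exposure 24 h. Reporter mRNA measured by RT-PCR, 6-FAM labelling, HpaI digestion and capillary electrophoresis; gain-of-signal fitted against DMSO baseline.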

For test [16], the target named is Estrogen receptor (Homo sapiens) (UniProt P03372). In words: ATG_ERa_TRANS: Attagene TRANS-FACTORIAL HepG2 Assay for human Estrogen Receptor alpha (ERa) (AID 2282970; active means hit-call score of the fitted dose curve at least 0.9, where 1 is the maximum). Conditions: HepG2 Attagene TRANS ERa GAL4 reporter, mRNA. A digest of the protocol: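 Human liver HepG2, transient transfection of multiple GAL4-UAS reporter units; TRANS format (exogenous NR-Gal4 chimera). 24 h dosing. Readout: reporter mRNA, RT-PCR, 6-FAM primer extension, HpaI digest, capillary electrophoresis. Positive direction vs DMSO.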
Estrogen receptor (Homo sapiens), sequence (P03372 whole entry, looked up, the tested form may be a part): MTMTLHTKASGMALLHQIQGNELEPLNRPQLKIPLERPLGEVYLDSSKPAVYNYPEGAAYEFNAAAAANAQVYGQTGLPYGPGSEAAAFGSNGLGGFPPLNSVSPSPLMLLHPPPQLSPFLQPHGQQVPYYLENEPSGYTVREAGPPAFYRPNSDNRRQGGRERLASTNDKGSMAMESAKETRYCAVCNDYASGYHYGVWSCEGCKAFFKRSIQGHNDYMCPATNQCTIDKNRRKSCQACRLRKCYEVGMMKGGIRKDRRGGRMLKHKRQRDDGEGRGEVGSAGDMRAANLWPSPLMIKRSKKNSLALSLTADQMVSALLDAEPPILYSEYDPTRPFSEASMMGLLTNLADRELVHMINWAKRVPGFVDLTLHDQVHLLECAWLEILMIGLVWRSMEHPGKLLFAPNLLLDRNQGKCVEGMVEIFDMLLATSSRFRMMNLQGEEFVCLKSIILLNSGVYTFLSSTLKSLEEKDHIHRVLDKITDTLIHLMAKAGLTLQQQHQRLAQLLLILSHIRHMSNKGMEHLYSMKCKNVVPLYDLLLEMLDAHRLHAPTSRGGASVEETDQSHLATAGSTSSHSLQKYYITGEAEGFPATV

Test [17] can be described thus: ATG_M_19_TRANS: Attagene TRANS-FACTORIAL HepG2 Assay for M19 Transcription Factor (Internal Marker) (AID 2282974; active means hit-call score of the fitted dose curve at least 0.9, where 1 is the maximum). As to conditions: HepG2 Attagene TRANS-FACTORIAL M19 internal marker reporter. A digest of the protocol:
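Cells: human HepG2, transiently transfected with multiplexed reporter transcription units. Exposure: 24 h. Detection: RT-PCR of reporter mRNA with capillary electrophoresis. Analysis: gain-of-signal vs DMSO.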

Test [18] deals with Estrogen-related receptor gamma (Homo sapiens) (UniProt P62508). In words: ATG_ERRg_TRANS: Attagene TRANS-FACTORIAL HepG2 Assay for human Estrogen-Related Receptor gamma (ERRg) (AID 2282977; active means hit-call score of the fitted dose curve at least 0.9, where 1 is the maximum;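 further: hits increase reporter signal over DMSO so potencies reflect activators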). Conditions: HepG2 Attagene TRANS reporter, ERRg transactivation. A digest of the protocol:
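Transient HepG2 transfectants, 24 h compound exposure, GAL4-UAS reporter mRNA by RT-PCR/6-FAM labelling/capillary electrophoresis; positive direction vs DMSO.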

For test [19], the target named is Steroid hormone receptor ERR1 (Homo sapiens) (UniProt P11474). Description: ATG_ERRa_TRANS: Attagene TRANS-FACTORIAL HepG2 Assay for human Estrogen-Related Receptor alpha (ERRa) (AID 2282971; active means hit-call score of the fitted dose curve at least 0.9, where 1 is the maximum). Conditions: HepG2 Attagene TRANS reporter, ERRa transactivation. A digest of the protocol:
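Reporter transcript induction was quantified by RT-PCR and capillary electrophoresis of FAM-labelled, HpaI-cut products after 24 h treatment of HepG2 cells carrying transiently transfected GAL4-UAS reporter units and an exogenous ERRa-Gal4 fusion; activity scored as increase over DMSO.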

Records with an inconclusive call do not appear. Active and inactive are the calls of the source. How the source made its calls, unless noted: active means hit-call score of the fitted dose curve at least 0.9, where 1 is the maximum; inactive means score below 0.9.

Transcription factor Sp1 (Homo sapiens), sequence (P08047 whole entry, looked up): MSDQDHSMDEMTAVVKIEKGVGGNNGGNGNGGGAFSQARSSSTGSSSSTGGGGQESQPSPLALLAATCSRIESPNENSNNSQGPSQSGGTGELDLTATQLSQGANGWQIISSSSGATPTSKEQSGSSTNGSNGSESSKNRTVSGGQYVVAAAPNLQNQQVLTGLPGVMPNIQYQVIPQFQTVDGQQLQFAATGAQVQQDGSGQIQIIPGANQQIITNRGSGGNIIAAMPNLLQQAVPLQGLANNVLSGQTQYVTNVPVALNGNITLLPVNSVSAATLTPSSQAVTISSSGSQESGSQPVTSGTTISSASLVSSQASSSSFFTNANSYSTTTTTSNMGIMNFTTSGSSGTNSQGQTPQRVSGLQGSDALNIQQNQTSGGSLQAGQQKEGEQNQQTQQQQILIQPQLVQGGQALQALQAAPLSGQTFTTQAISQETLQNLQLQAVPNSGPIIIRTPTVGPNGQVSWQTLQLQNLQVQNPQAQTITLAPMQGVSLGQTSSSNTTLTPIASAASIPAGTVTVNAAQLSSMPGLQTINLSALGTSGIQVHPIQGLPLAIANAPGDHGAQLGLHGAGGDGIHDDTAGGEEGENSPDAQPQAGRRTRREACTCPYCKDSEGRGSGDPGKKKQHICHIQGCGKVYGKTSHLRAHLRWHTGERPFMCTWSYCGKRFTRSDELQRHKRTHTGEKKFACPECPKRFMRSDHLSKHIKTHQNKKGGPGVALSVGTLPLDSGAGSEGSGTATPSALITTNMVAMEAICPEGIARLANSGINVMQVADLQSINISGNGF
Signal transducer and activator of transcription 3 (Homo sapiens), sequence (P40763 whole entry, looked up): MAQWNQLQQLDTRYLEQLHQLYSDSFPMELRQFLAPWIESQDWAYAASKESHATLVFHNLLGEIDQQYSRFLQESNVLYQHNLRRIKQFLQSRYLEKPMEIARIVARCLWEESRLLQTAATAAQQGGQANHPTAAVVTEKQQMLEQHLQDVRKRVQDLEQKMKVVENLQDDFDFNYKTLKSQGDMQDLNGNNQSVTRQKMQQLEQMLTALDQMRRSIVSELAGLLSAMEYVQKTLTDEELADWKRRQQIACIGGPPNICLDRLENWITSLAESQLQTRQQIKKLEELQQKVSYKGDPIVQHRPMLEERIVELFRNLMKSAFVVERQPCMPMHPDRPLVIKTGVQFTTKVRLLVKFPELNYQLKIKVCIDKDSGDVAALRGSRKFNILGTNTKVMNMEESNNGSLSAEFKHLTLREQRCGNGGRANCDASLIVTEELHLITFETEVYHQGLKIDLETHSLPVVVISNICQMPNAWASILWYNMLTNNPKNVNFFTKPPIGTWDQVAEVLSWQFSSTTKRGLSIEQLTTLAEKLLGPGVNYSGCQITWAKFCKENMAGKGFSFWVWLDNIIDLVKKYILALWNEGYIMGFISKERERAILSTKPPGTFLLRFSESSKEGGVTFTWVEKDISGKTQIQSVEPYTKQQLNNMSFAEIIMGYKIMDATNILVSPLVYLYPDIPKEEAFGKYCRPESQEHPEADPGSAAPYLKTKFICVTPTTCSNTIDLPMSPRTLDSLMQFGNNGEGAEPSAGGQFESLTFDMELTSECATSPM
Estrogen-related receptor gamma (Homo sapiens), sequence (P62508 whole entry, looked up, the tested form may be a part): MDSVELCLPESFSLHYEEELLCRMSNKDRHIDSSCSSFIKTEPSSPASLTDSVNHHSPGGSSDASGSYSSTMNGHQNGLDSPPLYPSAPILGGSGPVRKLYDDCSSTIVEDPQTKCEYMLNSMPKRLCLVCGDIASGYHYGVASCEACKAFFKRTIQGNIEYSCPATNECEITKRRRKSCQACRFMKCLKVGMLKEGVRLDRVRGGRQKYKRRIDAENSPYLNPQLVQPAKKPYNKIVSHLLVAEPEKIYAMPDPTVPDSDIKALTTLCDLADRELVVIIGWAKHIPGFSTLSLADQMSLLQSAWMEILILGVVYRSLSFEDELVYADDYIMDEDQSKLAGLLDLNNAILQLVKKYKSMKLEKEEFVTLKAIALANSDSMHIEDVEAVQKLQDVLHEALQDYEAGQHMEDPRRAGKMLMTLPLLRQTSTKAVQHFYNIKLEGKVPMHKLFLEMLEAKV
Nuclear receptor subfamily 1 group I member 3 (Homo sapiens), sequence (Q14994 whole entry, looked up, the tested form may be a part): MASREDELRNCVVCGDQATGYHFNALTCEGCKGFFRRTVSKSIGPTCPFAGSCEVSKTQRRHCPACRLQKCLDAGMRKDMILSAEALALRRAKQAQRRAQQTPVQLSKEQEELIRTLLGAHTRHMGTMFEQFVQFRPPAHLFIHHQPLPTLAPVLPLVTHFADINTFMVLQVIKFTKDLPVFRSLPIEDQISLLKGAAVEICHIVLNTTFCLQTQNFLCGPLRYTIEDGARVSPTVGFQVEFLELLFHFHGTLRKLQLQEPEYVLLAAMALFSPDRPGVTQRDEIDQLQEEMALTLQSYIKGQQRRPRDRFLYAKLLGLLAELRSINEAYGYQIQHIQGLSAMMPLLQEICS
X-box-binding protein 1 (Homo sapiens), sequence (P17861 whole entry, looked up, the tested form may be a part): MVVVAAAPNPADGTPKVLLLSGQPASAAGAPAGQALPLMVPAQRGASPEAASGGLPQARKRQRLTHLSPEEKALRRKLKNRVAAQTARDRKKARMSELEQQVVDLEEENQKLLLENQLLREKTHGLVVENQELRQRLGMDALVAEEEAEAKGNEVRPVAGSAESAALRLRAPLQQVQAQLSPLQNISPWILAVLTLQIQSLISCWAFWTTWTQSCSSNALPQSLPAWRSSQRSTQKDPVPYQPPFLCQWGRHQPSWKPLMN
Steroid hormone receptor ERR1 (Homo sapiens), sequence (P11474 whole entry, looked up, the tested form may be a part): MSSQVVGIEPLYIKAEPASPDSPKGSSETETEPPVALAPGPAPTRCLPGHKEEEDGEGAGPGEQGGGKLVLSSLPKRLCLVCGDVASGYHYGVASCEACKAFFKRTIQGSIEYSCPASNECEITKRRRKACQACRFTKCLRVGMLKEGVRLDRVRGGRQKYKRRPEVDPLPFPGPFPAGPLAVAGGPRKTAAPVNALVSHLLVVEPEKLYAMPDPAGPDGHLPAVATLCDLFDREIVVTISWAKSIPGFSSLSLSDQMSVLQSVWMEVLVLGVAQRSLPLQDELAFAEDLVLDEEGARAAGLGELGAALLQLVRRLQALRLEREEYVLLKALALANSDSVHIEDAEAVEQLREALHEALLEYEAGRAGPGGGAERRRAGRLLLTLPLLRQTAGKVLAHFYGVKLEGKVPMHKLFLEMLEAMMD

Consider `CCCCCC/C=C\CCCCCCCC(=O)O`, for which the compound was classed as inactive in [1], in [2], in test [3], in [4], in test [5] and in [6]. Also, the compound was called inactive in [7], in test [8], in test [9], in [10], in test [11] and in test [12]. Further, in test [13], the call was inactive.
Turning to `Nc1nc2ccccc2[nH]1`, the compound was called inactive in test [1], in test [14], in test [4], in test [5], in test [6] and in [7]. The compound was classed as inactive in [8], in test [10], in test [11], in [15], in test [16] and in [12].
On to `c1cc(N(CC2CO2)CC2CO2)ccc1OCC1CO1` (stereo not given), for which the compound was called inactive in [1], in test [6], in test [9], in [10], in test [15] and in test [17]. Further, the compound was classed as inactive in test [18]. Moreover, the AC50 in test [3] was 80.6 µM (active); in test [14], 58.5 µM (active); in [4], 56.9 µM (active); in test [8], 12.6 µM (active); in test [11], 36.8 µM (active); in [12], 12.9 µM (active).
As for `CC=CCO`, the AC50 in [1] was 26.8 µM (active). Moreover, the result in test [2], in [3], in [14], in test [4], in test [5] and in test [6] was inactive. Moreover, the result in [7], in test [8], in [9], in test [10], in test [11] and in test [12] was inactive.
With `CCOc1ccc(N)c([N+](=O)[O-])c1`, the result in test [1], in test [2], in test [3], in [4], in [5] and in test [6] was inactive. Moreover, the compound was called inactive in test [7], in test [8], in test [10], in [11], in test [15] and in test [12].
Take `CC1(C)S[C@@H]2[C@H](NC(=O)COc3ccccc3)C(=O)N2[C@H]1C(=O)O`: the half-maximal activity concentration (AC50) in test [1] was 4.35 µM (active). In addition, the result in test [2], in test [3], in [14], in test [4], in test [5] and in test [6] was inactive. Besides, the outcome in test [7], in [8], in test [9], in [11], in [12] and in test [17] was inactive. The outcome in test [18] was inactive.
Turning to `CCC(C)(C)C1CCCCC1OC(C)=O` (stereo not given), in [1], the AC50 is 27.2 µM (active). For the same compound, the compound was classed as inactive in test [2], in [3], in [14], in test [4], in test [6] and in [7]. The compound was classed as inactive in test [8], in test [10], in test [11], in test [15], in test [16] and in test [19]. The compound was classed as inactive in test [12] and in test [13].
As to `C[Si](C)(C)O[Si](O)(O)O`, the AC50 in test [1] was 26.9 µM (active). In addition, the result in test [2], in test [3], in test [14], in test [4], in [5] and in [7] was inactive. Further, the call in test [8], in [9], in test [10], in test [11], in [16] and in test [12] was inactive.
In the case of `CCCCCCCCC(=O)OCC`, the compound was classed as inactive in [1], in test [2], in test [3], in test [14], in [4] and in test [5]. Further, the compound was classed as inactive in test [6], in test [8], in [9], in [10], in [16] and in [12]. The call in test [17], in test [13] and in test [18] was inactive.

For the origin of these results see PubChem BioAssay (EPA / NIEHS).
